Screening data: PubChem, Broad Institute
NSD2 inh: NSD2 histone methyltransferase inhibitors, primary screen, biochemical, AlphaScreen, single concentration, set 2. Histone-lysine N-methyltransferase NSD2 (Homo sapiens), O96028. inhibition, % at 12.5 µM. NSD2 peptide methylation, 120 min. actives 0.54% (n = 310,000); in the data active = inhibition above about 50%
Target sequence (O96028 whole entry, looked up): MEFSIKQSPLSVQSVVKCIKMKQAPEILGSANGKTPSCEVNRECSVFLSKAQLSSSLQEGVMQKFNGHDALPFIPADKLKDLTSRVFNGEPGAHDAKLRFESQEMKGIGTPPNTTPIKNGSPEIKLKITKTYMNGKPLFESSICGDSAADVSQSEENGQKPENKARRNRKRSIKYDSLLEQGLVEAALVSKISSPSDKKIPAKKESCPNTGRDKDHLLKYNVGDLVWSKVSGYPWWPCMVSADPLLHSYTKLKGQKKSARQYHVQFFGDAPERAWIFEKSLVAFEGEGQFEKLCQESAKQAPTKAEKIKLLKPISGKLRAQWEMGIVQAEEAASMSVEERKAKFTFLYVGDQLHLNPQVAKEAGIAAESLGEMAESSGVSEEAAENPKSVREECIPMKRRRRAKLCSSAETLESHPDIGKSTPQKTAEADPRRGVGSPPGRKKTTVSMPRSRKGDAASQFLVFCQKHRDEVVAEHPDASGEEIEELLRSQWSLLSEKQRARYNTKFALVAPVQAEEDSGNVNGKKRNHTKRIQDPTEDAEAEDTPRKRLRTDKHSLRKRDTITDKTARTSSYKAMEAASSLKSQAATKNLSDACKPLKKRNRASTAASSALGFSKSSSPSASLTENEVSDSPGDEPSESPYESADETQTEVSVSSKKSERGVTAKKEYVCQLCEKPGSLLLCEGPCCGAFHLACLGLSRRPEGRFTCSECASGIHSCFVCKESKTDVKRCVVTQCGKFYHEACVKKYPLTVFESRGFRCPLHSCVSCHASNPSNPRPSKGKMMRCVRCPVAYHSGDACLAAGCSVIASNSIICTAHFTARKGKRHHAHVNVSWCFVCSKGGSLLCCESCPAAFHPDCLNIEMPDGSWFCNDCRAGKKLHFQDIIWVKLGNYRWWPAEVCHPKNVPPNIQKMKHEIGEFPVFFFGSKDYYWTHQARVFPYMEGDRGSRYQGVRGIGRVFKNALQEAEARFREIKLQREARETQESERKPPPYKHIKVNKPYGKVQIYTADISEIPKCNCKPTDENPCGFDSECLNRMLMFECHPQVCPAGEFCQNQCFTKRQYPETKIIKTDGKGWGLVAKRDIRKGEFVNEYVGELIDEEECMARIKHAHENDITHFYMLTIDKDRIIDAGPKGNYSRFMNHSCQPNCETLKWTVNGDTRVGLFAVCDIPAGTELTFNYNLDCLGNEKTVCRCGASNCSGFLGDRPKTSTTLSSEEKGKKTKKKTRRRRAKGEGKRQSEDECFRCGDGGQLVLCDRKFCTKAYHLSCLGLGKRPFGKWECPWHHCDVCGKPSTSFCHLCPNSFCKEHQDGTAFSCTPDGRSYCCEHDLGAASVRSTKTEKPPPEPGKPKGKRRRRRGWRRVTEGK
HIV Env fusion: inhibitors of HIV-1 Env-driven cell-cell fusion, primary screen, HeLa-JRFL effector, CEM21 target cells, luciferase. inhibition, % at 12.3 µM. actives 1.1% (n = 360,000);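 active = mean replicate inhibition score of at least 50 and every replicate individually at or above 50; inconclusive = only one of the two criteria met; inactive = mean below 50 and not all replicates reaching 50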;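 note: 0% = plate neutral controls and 100% = maraviroc near 300 nM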
Shn3 inh set2: reduction of Shn3 3'UTR firefly luciferase signal, primary screen, Schnurri-3 inhibitor project, cell-based, Clone20 osteoblasts, set 2. Clone20 osteoblast Shn3 3'UTR firefly luciferase, 24 h. inhibition, % at 12.5 µM. actives 0.52% (n = 360,000). AID 588674, 2011;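 active = mean inhibition of at least 75% with every replicate also reaching 75%; inconclusive = mean inhibition at least 75% but some replicate below; inactive = mean inhibition below 75%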;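 note: 0% = median of neutral control wells and 100% = pilot-screen positive control compound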
LMP1 NFkB inh: EBV LMP1-driven NF-kappaB luciferase reporter inhibitors, primary screen, cell-based, luminescence, single point; inhibition, % at 12.5 µM; LMP1-induced NF-kappaB luciferase reporter cells; AID 504558, 2011; actives 0.69% (n = 350,000); in the data active = inhibition above about 41%; inconclusive = no clear call, values can overlap the other calls;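 note: 0% = neutral control wells and 100% = reference inhibitor control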
N-glyco inh: increase of ERlucT glycosylation luciferase signal, primary screen, N-linked glycosylation inhibitor project, D54 ERlucT cells, luminescence, set 2 | D54 ERlucT glycosylation luciferase reporter, 24 h; percent of 100 nM tunicamycin response | reporter increase, % at 12.5 µM | actives 0.23% (n = 360,000);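 active = mean luciferase reporter signal, scaled so untreated is 0 and the glycosylation-blocking control 100, at or above a set limit in every replicate; inconclusive = mean reaches the limit but not every replicate does; inactive = mean below the limit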;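 note: luciferase carries N-glycosylation sites so blocking glycosylation raises the light; 0% = median of neutral control wells and 100% = median of 100 nM tunicamycin wells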
PAX8 inh HTS: inhibitors of PAX8-driven TPO luciferase reporter, primary screen, RMG-I cells, single concentration; AID 652154, 2013; SteadyGlo, 24 h; actives 1.2% (n = 360,000); inhibition, % at 12.6 µM;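 active = mean replicate inhibition at least 60% with every replicate also reaching 60%; inconclusive = only one of the two criteria is met; inactive = mean below 60% and not all replicates reaching 60%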;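 note: luciferase light reporting Pax8 driven TPO promoter activity; plate controls were median of neutral control wells for no effect and mitoxantrone controls for full effect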
Starred values were filed as active, the others as inactive; [ ] = remark or other dose. Only some compounds are listed: those with a hit (about 2.8% of all), similar ones and a draw of the others.

Screening C[C@H]1CN([C@@H](C)CO)C(=O)c2cc(NC(=O)Nc3ccc(F)cc3)ccc2O[C@H]1CN(C)C(=O)Nc1ccc(F)cc1 returned HIV Env fusion -11.6[16.7 µM].
`C[C@@H]1CN([C@@H](C)CO)C(=O)Cc2cc(NC(=O)Cc3cn(C)c4ccccc34)ccc2O[C@H]1CN(C)C(=O)Nc1cccc2ccccc12` gave HIV Env fusion -6.1[16.7 µM].
`COc1ccc(C=C2CS(=O)(=O)CC(=Cc3ccc(OC)cc3)C2=O)cc1` gave HIV Env fusion -48.6, Shn3 inh set2 71.5, LMP1 NFkB inh 90.6*, N-glyco inh 12.5 and PAX8 inh HTS 76.9*.
CCC(=O)N(C)C[C@@H]1Oc2cc(C#Cc3ccccn3)ccc2S(=O)(=O)N([C@@H](C)CO)C[C@@H]1C was read as HIV Env fusion -0.6[16.7 µM].
Screening C[C@H]1CN([C@@H](C)CO)C(=O)Cc2cc(NS(=O)(=O)c3ccccc3)ccc2O[C@@H]1CN(C)S(=O)(=O)c1ccc(Cl)cc1 returned HIV Env fusion -9.6[16.7 µM] and PAX8 inh HTS -2.8.
Screening O=C(Nc1ccc(Br)cc1)C1CCN(C(=O)c2ccco2)CC1 returned NSD2 inh -0.2, HIV Env fusion 0.5, Shn3 inh set2 -17.2, LMP1 NFkB inh 0.1, N-glyco inh -0.4 and PAX8 inh HTS 2.2.
Screening COC(=O)CN1C(C)=Nc2ccc(C)cc2C1c1ccccc1 (stereo not drawn) returned NSD2 inh -1.6, HIV Env fusion 16.8, Shn3 inh set2 1.9, LMP1 NFkB inh 2.9, N-glyco inh -1.9 and PAX8 inh HTS -8.3.
COc1ccc2c(c1)OC[C@H]1[C@H]2N2C(=O)c3cc(Br)ccc3NC(=O)[C@@]2(C)[C@H]1c1ccccc1 was read as Shn3 inh set2 1.5, LMP1 NFkB inh -5.4 and N-glyco inh 35.6*.
`C[C@@H]1CN([C@@H](C)CO)S(=O)(=O)c2ccc(C#Cc3ccncc3)cc2O[C@@H]1CN(C)C(=O)C1CCCCC1` gave HIV Env fusion -30.8[16.7 µM] and PAX8 inh HTS 76.3*.
COc1ccc(CCN2C(=O)[C@@]3(Cc4ccccc42)c2ccccc2C(=O)N(C2CCCCC2)[C@H]3c2ccc(CO)cc2)cc1 was read as HIV Env fusion -13.1[16.7 µM] and PAX8 inh HTS -10.3.
Screening Cc1noc(C)c1NC(=O)N(C)C[C@@H]1Oc2ncc(/C=C/c3ccccc3)cc2C(=O)N([C@H](C)CO)C[C@@H]1C returned HIV Env fusion -10.5[16.7 µM] and PAX8 inh HTS 14.4.
Screening CC1CCCN(c2ncnc3c2cnn3-c2ccc(Cl)cc2)C1 (stereo not drawn) returned HIV Env fusion 27.4, Shn3 inh set2 77.6, LMP1 NFkB inh 60.4*, N-glyco inh -19.5 and PAX8 inh HTS 76.2*.
C[C@@H]1CN([C@H](C)CO)C(=O)Cc2cc(NC(=O)NC3CCCCC3)ccc2O[C@@H]1CN(C)S(=O)(=O)c1cccs1 was read as HIV Env fusion 7.2[16.7 µM] and PAX8 inh HTS 2.1.
`Oc1c(Cl)cc(Cl)cc1C1=NNC(c2ccc(Cl)cc2)C1` (stereo not drawn) gave NSD2 inh -0.2, Shn3 inh set2 -56.2, LMP1 NFkB inh 48.6* and N-glyco inh 1.6.
Screening Cc1ccc(C(=O)N/C(=C/c2cccs2)C(=O)NCCc2c[nH]c3ccccc23)cc1 returned NSD2 inh -1.2, HIV Env fusion -8.6, Shn3 inh set2 -5.3, LMP1 NFkB inh -14.6, N-glyco inh 55.3* and PAX8 inh HTS 3.9.
C[C@@H]1CN([C@@H](C)CO)S(=O)(=O)c2ccc(/C=C/c3ccccc3)cc2O[C@@H]1CN(C)Cc1ccc(C(=O)O)cc1 was read as HIV Env fusion -14.9, Shn3 inh set2 -5.0, LMP1 NFkB inh 54.8*, N-glyco inh 3.5 and PAX8 inh HTS 1.0.
`CCOC(=O)C1=C(C)N=C2c3ccccc3C(=O)C2C1c1ccc(Cl)cc1` (stereo not drawn) gave NSD2 inh -2.8, HIV Env fusion 84.3*, Shn3 inh set2 -12.1, LMP1 NFkB inh -4.4 and N-glyco inh -1.8.
O=C(Nc1nc2cc3c(cc2s1)OCCO3)C1=COCCO1 was read as NSD2 inh -1.2, HIV Env fusion 64.0*, Shn3 inh set2 88.4*, LMP1 NFkB inh 81.5*, N-glyco inh -22.7 and PAX8 inh HTS 94.0*.
`CCCCc1c(-c2ccccc2OC)ncn1CCc1ccccc1OC` gave HIV Env fusion 31.2 and PAX8 inh HTS 27.1.
`C/C=C/c1ccc([C@H]2[C@H](CO)N(C(C)=O)[C@H]2CN(C)C(=O)CN(C)C)cc1` gave PAX8 inh HTS 3.8.
CN1[C@H](C(=O)N2CCOCC2)[C@@H](CO)[C@@H]2Cn3c(ccc(/C=C/c4ccccc4)c3=O)[C@@H]21 was read as PAX8 inh HTS 30.1.
For C[C@@H]1CCCCO[C@H](CN(C)S(=O)(=O)c2ccc(Cl)cc2)[C@@H](C)CN([C@@H](C)CO)C(=O)c2cc(NC(=O)CCC(F)(F)F)ccc2O1 the results were HIV Env fusion 36.7[16.7 µM] and PAX8 inh HTS 93.1*.
Screening c1ccc2c(N3CCCCC3)ncnc2c1 returned NSD2 inh -0.1, HIV Env fusion 69.9*, Shn3 inh set2 42.2, LMP1 NFkB inh 14.4 and N-glyco inh -5.3.
Screening CCOc1ccc(NCc2nnc(SCc3ccccc3Cl)n2-c2ccccc2)cc1 returned NSD2 inh -0.9, HIV Env fusion 82.1*, Shn3 inh set2 5.9, LMP1 NFkB inh 10.9 and N-glyco inh -3.0.
For C[C@@H]1CN([C@@H](C)CO)C(=O)c2cc(NC(=O)Cc3ccccc3)ccc2O[C@@H](C)CCCCO[C@@H]1CN(C)C(=O)Nc1ccc2c(c1)OCO2 the results were PAX8 inh HTS -7.0.
`CN1CCN(c2ccc(-c3ccc4ccccc4n3)cc2)CC1` gave NSD2 inh -7.1, HIV Env fusion 30.0, Shn3 inh set2 inconclusive, LMP1 NFkB inh 83.3*, N-glyco inh -23.8 and PAX8 inh HTS 93.9*.
Cc1cc(C)c2c(N)c(C(=O)Nc3ncc(C)s3)sc2n1 was read as NSD2 inh 0.2, HIV Env fusion 21.1, Shn3 inh set2 76.3, LMP1 NFkB inh 76.5*, N-glyco inh -19.3 and PAX8 inh HTS 103.6*.
Screening C[C@@H]1CN([C@@H](C)CO)C(=O)c2cc(NS(=O)(=O)c3ccccc3)ccc2O[C@H]1CN(C)Cc1ccc(C(=O)O)cc1 returned HIV Env fusion 2.6[16.7 µM].
